According to PubChem BioAssay (NCATS):
Records with an inconclusive call do not appear. Activity calls are given as the source filed them. Calls come from the whole dose curve; as a rule, active = well fitted inhibition curve with a large enough effect; inconclusive = small, poorly fitted or top-dose-only effect; inactive = flat fitted curve, though single readings scatter.

How the values were obtained:
Experiment in all cases: qHTS profiling for inhibitors of Plasmodium falciparum proliferation (AID 504749); note: nearly all actives have a fitted effect of over 60% in size
Settings in all cases: P. falciparum in erythrocytes, SYBR Green DNA, 72 h
CP297 = test system: CP297
Outline: (§1)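 P. falciparum-infected erythrocytes (0.3% parasitemia, 2.5% hematocrit) incubated with compound 72 h at 37 C, 5% CO2. Parasite DNA detected by SYBR Green after lysis, overnight at room temperature; normalised to 0.29 uM artemisinin and DMSO.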

CP305 = test system: CP305
Outline: as §1

CP315 = test system: CP315
Outline: as §1

CP325 = test system: CP325
Outline: as §1

CP329 = test system: CP329
Outline: as §1

CP335 = test system: CP335
Outline: as §1

DFO2036 = test system: DFO2036
Outline: as §1

DIV14 = test system: DIV14
Outline: as §1

DIV17 = test system: DIV17
Outline: as §1

DIV30 = test system: DIV30
Outline: as §1

Measured: Potency
Potency is the fitted concentration of half-maximal effect.

CC[C@]1(O)CC2CN(CCc3c([nH]c4ccccc34)[C@@](C(=O)OC)(c3cc4c(cc3OC)N(C)[C@H]3[C@@](O)(C(=O)OC)[C@H](OC(C)=O)[C@]5(CC)C=CCN6CC[C@]43[C@@H]65)C2)C1 (stereo not given in full)
active: CP297 3010 nM | CP305 3380 nM | CP315 1690 nM | CP325 3380 nM | CP329 2390 nM | CP335 675 nM | DFO2036 3550 nM | DIV14 6750 nM | DIV17 6750 nM | DIV30 1900 nM

CC(=O)O[C@H]1C(=O)[C@@]2(C)[C@H]([C@H](OC(=O)c3ccccc3)[C@]3(O)C[C@H](OC(=O)[C@H](O)[C@@H](NC(=O)c4ccccc4)c4ccccc4)C(C)=C1C3(C)C)[C@]1(OC(C)=O)CO[C@@H]1C[C@@H]2O
active: CP297 757 nM | CP305 601 nM | CP315 478 nM | CP325 536 nM | CP329 601 nM | CP335 269 nM | DFO2036 282 nM | DIV14 953 nM | DIV17 953 nM | DIV30 601 nM
